# Activity calls are given as the source filed them.
# Key:
# [1] = small molecules captured by biotinylated probe aFSTL3 – biochemical, small-molecule microarray, fluorescence 635/667, stem cell growth factor project, primary screen (AID 1064); details: higher = more signal;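 also: measures binding of the biotinylated anti-FSTL3 antibody to printed compounds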
# [2] = binders from COS7 lysate, DM2A8 probe, primary screen, torsin A project, cell lysate, small-molecule microarray, fluorescence 635/667 (AID 1065); details: higher = more signal, COS7 lysate expressing mutant human TOR1A
# [3] = small molecules captured by biotinylated probe aFGF2 – biochemical, small-molecule microarray, fluorescence 635/667, stem cell growth factor project, primary screen (AID 1067); details: higher = more signal;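 also: measures binding of biotinylated aFGF2 protein to printed compounds on slides; z-score merges feature fluorescence and signal-to-noise across triplicate slides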
# [4] = small molecules captured by biotinylated probe aFGF10 – biochemical, small-molecule microarray, fluorescence 635/667, stem cell growth factor project, primary screen (AID 1071); details: higher = more signal;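 also: score merges 667 nm spot intensity and signal to noise from triplicate slides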
# [5] = biological target: Neurogenic locus notch homolog protein 2 (Homo sapiens) (UniProt Q04721); assay: small molecules binding Notch2 protein – biochemical, small-molecule microarray, 635 nm fluorescence, stem cell growth factors, primary screen (AID 1073); details: higher = more signal
# [6] = biological target: Pro-neuregulin-1, membrane-bound isoform (Homo sapiens) (UniProt Q02297); assay: small molecules binding neuregulin-1 protein – biochemical, small-molecule microarray, fluorescence 635/667, psychiatric disease protein project, primary screen (AID 1075); details: NRG1 binding, 635 nm fluorescence, higher = more signal;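 also: score combines 667 nm spot fluorescence with signal to noise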
# [7] = tested on: Neuregulin-1 EGF-like domain; assay: small molecules binding NRG1 EGF domain – biochemical, small-molecule microarray, 635 nm fluorescence, primary screen (AID 1081); details: higher = more signal;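 also: binding of the protein to compounds printed on small-molecule microarray slides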
# [8] = FRG1 expression reporter modulators in myotubes – cell-based, C2C12 myotubes, firefly/Renilla luciferase, luminescence, FRG1 inhibition for FSHD, primary screen (AID 1084); details: FRG1 promoter luciferase, higher = more signal, called active from +8 up or from −8 down
# [9] = small molecules captured by biotinylated probe aFST – biochemical, small-molecule microarray, fluorescence 635/667, stem cell growth factor project, primary screen (AID 1086); details: higher = more signal;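 also: score merges 667 nm fluorescence with signal-to-noise of each printed compound spot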
# [10] = binders of probe aHhip on microarray, primary screen, stem cell growth factor project, biochemical, small-molecule microarray, fluorescence 635/667 (AID 1087); details: higher = more signal;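 also: score merges spot fluorescence at 667nm with spot signal to noise ratio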
# [11] = tested on: PRMT1 (protein arginine N-methyltransferase 1); assay: small molecules binding arginine methyltransferase PRMT1 – biochemical, small-molecule microarray, 635 nm fluorescence, primary screen (AID 1088); details: higher = more signal;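 also: binding of Prmt1 protein to compounds spotted on small-molecule microarray slides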
# [12] = growth effects on S. cerevisiae YJM789 – YJM789 clinical isolate, OD600, 24 h, basal, primary screen (AID 1089); details: higher = more signal, called active from +8 up or from −8 down;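 also: growth of clinical yeast isolate S. cerevisiae YJM 789 seeded 1000 cells per well; test concentration not given here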
# [13] = S. pombe growth modifiers, basal conditions – strain 972, OD600, 24 h, no modulator, primary screen (AID 1090);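 also: basal condition with compound alone and no growth modifier present; test concentration not given here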; details: S. pombe 972 growth, higher = more signal, called active from +8 up or from −8 down
# [14] = budding yeast growth modifiers under rapamycin – strain BY4716, OD600, 96 h, primary screen (AID 1091); also: test concentration not given here; details: S. cerevisiae BY4716 + rapamycin, higher = more signal, called active from +8 up or from −8 down
# [15] = biological target: Torsin-1A-interacting protein 2 (Homo sapiens) (UniProt Q8NFQ8); assay: small molecules binding lysate-expressed LULL1 – cell lysate, human LULL1 lysate, 635/667 nm fluorescence, primary screen (AID 1092); details: small-molecule microarray, hLULL1 lysate binding, 635 nm fluorescence; higher = more signal;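 also: probe is lysate of COS7 cells overexpressing human LULL1; score merges per-feature 667 nm fluorescence with signal-to-noise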
# [16] = optical density change of DRC41 E. coli – strain DRC41, OD650, 24 h, E. coli filamentation project, primary screen (AID 1093);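 also: MC1000 strain lacking acrAB efflux and sulA so SOS filamentation is blocked; test concentration not given here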; details: E. coli DRC41 growth, higher = more signal, called active from +8 up or from −8 down
# [17] = probe aLefty2 binding to arrayed compounds – biochemical, biotinylated probe, 635/667 nm fluorescence, primary screen (AID 1094); details: small-molecule microarray, higher = more signal;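 also: score merges spot fluorescence near 667 nm with spot signal-to-noise ratio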
# [18] = tested on: Noggin (protein binding on small-molecule microarray); assay: small molecules binding Noggin protein – biochemical, 635/667 nm fluorescence, primary screen (AID 1095); details: 635 nm fluorescence, higher = more signal;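 also: score merges 667 nm feature fluorescence with signal to noise over triplicate slides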
# [19] = biological target: Neurogenic locus notch homolog protein 3 (Homo sapiens) (UniProt Q9UM47); assay: small molecules binding NOTCH3 protein – biochemical, 635/667 nm fluorescence, primary screen (AID 1096); details: small-molecule microarray, 635 nm fluorescence, higher = more signal
# [20] = probe aEGFR binding to arrayed compounds – biochemical, biotinylated probe, 635/667 nm fluorescence, primary screen (AID 1097); details: small-molecule microarray, higher = more signal;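 also: probe is a biotinylated anti-EGFR antibody binding compounds printed on slides; score combines fluorescence near 667 nm and signal to noise of each spot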
# Sequence of Torsin-1A-interacting protein 2 (Homo sapiens) (Q8NFQ8 whole entry, looked up): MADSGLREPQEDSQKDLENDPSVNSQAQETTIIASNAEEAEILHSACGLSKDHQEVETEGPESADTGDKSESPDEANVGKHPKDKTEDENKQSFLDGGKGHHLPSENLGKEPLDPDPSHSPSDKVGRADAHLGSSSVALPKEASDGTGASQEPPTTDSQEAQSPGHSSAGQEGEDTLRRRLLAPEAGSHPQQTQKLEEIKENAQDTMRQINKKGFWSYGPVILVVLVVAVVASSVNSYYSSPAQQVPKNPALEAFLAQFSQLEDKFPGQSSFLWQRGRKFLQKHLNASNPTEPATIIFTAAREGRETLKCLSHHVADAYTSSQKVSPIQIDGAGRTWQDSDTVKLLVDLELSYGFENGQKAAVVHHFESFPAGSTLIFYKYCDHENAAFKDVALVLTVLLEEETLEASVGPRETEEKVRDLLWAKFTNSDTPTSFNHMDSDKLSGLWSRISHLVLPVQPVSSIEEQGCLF
# Sequence of Neurogenic locus notch homolog protein 3 (Homo sapiens) (Q9UM47 whole entry, looked up): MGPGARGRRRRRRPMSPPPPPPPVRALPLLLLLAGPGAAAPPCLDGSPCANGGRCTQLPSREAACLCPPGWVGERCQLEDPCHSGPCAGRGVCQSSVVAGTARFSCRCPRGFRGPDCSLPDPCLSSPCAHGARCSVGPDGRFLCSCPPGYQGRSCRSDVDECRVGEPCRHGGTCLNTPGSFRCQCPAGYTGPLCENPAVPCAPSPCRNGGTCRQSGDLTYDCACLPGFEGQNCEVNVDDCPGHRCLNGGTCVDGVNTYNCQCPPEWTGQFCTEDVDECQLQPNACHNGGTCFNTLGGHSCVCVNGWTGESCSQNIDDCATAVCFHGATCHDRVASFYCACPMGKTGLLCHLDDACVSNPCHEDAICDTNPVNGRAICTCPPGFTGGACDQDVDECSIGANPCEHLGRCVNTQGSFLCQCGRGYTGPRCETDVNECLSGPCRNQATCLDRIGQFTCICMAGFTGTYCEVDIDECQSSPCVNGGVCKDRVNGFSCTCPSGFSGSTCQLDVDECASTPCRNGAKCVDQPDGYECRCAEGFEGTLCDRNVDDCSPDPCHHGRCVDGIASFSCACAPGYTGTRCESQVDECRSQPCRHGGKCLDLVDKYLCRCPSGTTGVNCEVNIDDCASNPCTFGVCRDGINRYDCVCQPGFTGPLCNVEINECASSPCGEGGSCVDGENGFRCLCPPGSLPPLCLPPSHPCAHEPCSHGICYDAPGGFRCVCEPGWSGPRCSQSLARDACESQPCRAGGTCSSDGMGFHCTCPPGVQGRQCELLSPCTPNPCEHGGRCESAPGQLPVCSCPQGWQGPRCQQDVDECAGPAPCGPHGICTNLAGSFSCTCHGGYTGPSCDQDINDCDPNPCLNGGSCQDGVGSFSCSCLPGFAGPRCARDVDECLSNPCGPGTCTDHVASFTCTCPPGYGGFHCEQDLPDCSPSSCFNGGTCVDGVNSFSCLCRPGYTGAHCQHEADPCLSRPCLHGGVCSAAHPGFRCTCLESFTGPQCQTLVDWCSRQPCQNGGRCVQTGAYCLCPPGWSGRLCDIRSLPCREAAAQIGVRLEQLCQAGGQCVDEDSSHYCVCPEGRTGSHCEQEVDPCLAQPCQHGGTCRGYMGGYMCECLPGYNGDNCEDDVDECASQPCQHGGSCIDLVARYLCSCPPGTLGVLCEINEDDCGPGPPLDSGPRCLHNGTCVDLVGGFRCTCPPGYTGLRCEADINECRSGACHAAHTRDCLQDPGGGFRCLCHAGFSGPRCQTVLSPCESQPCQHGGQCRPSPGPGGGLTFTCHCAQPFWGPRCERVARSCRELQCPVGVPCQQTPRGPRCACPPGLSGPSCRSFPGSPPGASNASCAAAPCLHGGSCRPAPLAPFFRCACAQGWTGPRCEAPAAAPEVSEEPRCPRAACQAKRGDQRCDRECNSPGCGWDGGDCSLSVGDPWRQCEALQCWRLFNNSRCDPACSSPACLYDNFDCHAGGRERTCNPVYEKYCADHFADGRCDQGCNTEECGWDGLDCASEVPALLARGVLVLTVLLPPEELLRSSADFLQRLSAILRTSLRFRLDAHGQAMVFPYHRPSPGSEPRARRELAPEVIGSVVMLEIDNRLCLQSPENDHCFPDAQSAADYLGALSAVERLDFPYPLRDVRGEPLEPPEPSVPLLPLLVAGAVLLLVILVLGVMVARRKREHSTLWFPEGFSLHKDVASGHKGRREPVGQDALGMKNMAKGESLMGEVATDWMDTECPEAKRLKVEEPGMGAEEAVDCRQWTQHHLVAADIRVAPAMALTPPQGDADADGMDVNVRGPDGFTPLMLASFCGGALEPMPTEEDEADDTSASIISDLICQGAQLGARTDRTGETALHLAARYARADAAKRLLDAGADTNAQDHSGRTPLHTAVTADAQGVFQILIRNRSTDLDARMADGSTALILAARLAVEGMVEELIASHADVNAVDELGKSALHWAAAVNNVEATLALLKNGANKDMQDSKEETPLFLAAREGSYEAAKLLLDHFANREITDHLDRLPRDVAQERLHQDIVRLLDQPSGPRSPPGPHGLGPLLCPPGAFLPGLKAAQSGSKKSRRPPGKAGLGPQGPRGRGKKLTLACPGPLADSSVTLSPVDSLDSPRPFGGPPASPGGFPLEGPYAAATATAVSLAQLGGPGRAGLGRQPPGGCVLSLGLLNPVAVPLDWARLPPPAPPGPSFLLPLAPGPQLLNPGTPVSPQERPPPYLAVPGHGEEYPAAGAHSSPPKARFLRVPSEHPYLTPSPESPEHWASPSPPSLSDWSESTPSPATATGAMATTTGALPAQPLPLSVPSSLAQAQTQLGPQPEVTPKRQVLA
# Sequence of Pro-neuregulin-1, membrane-bound isoform (Homo sapiens) (Q02297 whole entry, looked up, the tested form may be a part, canonical isoform): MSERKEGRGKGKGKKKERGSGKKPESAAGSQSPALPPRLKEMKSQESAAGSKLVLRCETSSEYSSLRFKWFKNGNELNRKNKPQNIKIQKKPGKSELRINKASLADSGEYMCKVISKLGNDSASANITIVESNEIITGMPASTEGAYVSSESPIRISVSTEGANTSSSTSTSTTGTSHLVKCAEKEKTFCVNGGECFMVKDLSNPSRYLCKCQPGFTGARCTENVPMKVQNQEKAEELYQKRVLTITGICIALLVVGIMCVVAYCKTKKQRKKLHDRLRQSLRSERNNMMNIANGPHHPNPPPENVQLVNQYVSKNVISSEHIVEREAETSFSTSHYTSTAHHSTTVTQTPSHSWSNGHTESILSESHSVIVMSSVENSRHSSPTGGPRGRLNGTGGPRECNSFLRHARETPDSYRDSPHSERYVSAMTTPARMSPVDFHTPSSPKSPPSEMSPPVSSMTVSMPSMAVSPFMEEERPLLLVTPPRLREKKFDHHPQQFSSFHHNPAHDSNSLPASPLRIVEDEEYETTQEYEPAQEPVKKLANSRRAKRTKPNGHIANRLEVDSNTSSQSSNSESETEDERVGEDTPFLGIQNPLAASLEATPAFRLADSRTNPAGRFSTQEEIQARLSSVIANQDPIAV
Structure (SMILES),composite z-score [1],composite z-score [2],composite z-score [3],composite z-score [4],composite z-score [5],composite z-score [6],composite z-score [7],z-score [8],composite z-score [9],composite z-score [10],composite z-score [11],z-score [12],z-score [13],z-score [14],composite z-score [15],z-score [16],composite z-score [17],composite z-score [18],composite z-score [19],composite z-score [20]
COc1cc2c(cc1O)C(C)N(Cc1cccc(OC(F)(F)F)c1)CC2 (stereo not given),0.067,-0.142,0.139,0.953,1.23,2.13,1.47,0.734 (inactive),0.226,-0.205,1.42,-0.167 (inactive),-2.4 (inactive),-1.09 (inactive),3.02,-1.26 (inactive),-0.0719,0.205,0.76,-0.0697
[N-]=[N+]=Nc1ccccc1[C@H]1OC(c2ccc(OCCCO)cc2)=N[C@@]1(CCS(=O)(=O)c1ccccc1)C(=O)O,1.13,0.298,0.051,0.0993,0.402,0.826,0.67,3.83 (inactive),0.697,-0.189,0.164,-0.775 (inactive),-3.52 (inactive),-0.0047 (inactive),3.2,1.46 (inactive),0.308,-0.688,-0.0883,-0.179
COCCOC(=O)N1C(=O)[C@@]2(c3cc(C#CCC(C(=O)OC)C(=O)OC)ccc31)[C@H](c1ccccc1OCCO)N1[C@H](c3ccccc3)[C@H](c3ccccc3)OC(=O)[C@H]1[C@@H]2C(=O)N1CCc2cc(OC)c(OC)cc2C1,-0.257,0.007,-0.126,0.319,1.46,1.09,1.27,-0.285 (inactive),0.638,-0.0655,1.56,0.502 (inactive),0.979 (inactive),3.89 (inactive),2.42,1.92 (inactive),-0.0373,1.64,0.729,0.0637
CCOc1cc(C(O)C2C=CC3C(=O)N(c4ccccc4)C(=O)C3N2Nc2ccc([N+](=O)[O-])cc2)ccc1O (stereo not given),-0.549,0.23,0.0139,0.516,0.796,0.946,0.943,-0.374 (inactive),0.311,-0.271,1.07,-0.441 (inactive),0.442 (inactive),-0.364 (inactive),3.37,-0.961 (inactive),-0.0534,0.0883,0.782,-0.067
CC(C)(C)OC(=O)CC[C@@]1(C(=O)O)N=C(c2ccc(OCCCO)cc2)O[C@@H]1c1ccccc1N=[N+]=[N-],1.09,1.56,0.0918,1.11,0.984,1,1.15,6.94 (inactive),0.457,-0.277,1.15,0.949 (inactive),0.419 (inactive),-0.286 (inactive),2.15,0.484 (inactive),0.553,-0.569,0.104,0.325
C=C[C@H](C)[C@@H](O)c1ccc(O)c2ccccc12,-0.161,-0.0359,0.126,-0.749,-1,-0.329,-0.158,-0.202 (inactive),-1.03,0.0274,-0.169,-0.968 (inactive),-13.3 (active),4.25 (inactive),0.853,0.149 (inactive),-0.254,-0.0597,-0.0004,-0.322
CC(C)N1CC=CC23O[C@@H]4C=CCOC(=O)[C@@H]4[C@H]2C(=O)N(CCO)[C@@H]3C1=O (stereo not given in full),0.283,-1.72,-0.187,-0.484,-1.11,0.247,1.02,0.188 (inactive),-0.634,-0.397,0.53,1.14 (inactive),0.24 (inactive),-0.938 (inactive),3.37,0.73 (inactive),-0.328,-0.431,0.173,-0.287
CCOC(=O)C[C@H]1[C@H](OC(=O)c2ccc(-c3ccccc3)cc2)[C@@H](NC(=O)Cc2ccc(OC)cc2)c2cc(OCCCO)ccc2N1C(=O)c1ccc2ccccc2n1,-0.389,-0.188,0.0176,0.178,0.76,0.33,0.0896,0.817 (inactive),0.484,-0.0645,0.532,-0.914 (inactive),0.56 (inactive),0.0126 (inactive),1.73,-0.733 (inactive),-0.0561,0.587,0.317,0.223
CCOC(=O)[C@H]1C/C=C/C[C@H](C(=O)OCC)C(=O)O[C@H]2[C@@H](OC)O[C@H](CO)[C@@H](OC(=O)Nc3ccc4c(c3)OCO4)[C@@H]2OC1=O,-0.267,0.451,0.0302,0.718,0.235,1.5,1.25,0.891 (inactive),0.0008,-0.212,0.921,1.12 (inactive),0.079 (inactive),6.03 (inactive),2.35,1.59 (inactive),-0.0238,-0.259,0.145,-0.071

# From PubChem BioAssay
